The structures appear in SMILES notation. The full ranking holds about 1,700 compounds; the median of “fraction of GFP-LC3-positive cells (≥5 vesicles/cell)” is about 0.43, and the highest 2% start at about 0.81. The full list was thinned out, with the highest values kept by preference.

In this test the test system is CbCln3 Δex7/8/Δex7/8 GFP-LC3 cerebellar neuronal cells. Put plainly: fraction of GFP-LC3-positive cells (≥5 vesicles/cell); higher = more autophagosome accumulation. The method, boiled down:
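By pin transfer, ~50 nL of compound in DMSO went in duplicate into 384-well plates holding 2 × 10^3 wild-type or mutant CbCln3 cerebellar cells per well that stably express GFP-LC3, followed by 24 h at 33 °C. The final 30 min included Hoechst 33342 and LysoTracker Red, and then came 3.2% PFA fixation and 10× imaging of three fields per well. Each value gives the fraction of cells above a vesicle threshold, averaged across duplicates, with CellProfiler counting GFP-LC3 vesicles and out-of-focus images left out. The threshold is 5 or more vesicles per cell.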
Turning to `CCCCN(CCCC)CCC(O)c1cc2c(Cl)cc(Cl)cc2c2cc(C(F)(F)F)ccc12.Cl` (stereo not given) [Halofantrine hydrochloride], the “fraction of GFP-LC3-positive cells” value is 0.319.
For the molecule `CCCCC[C@H](O)/C=C/C=C\C=C\C=C\[C@@H](O)[C@@H](O)CCCC(=O)O` [Lipoxin A4], the “fraction of GFP-LC3-positive cells” value was 0.498.
With `OCC(O)CN1CCN(c2ccccc2)CC1` (racemic) [Dropropizine (R,S)], the “fraction of GFP-LC3-positive cells” value came out at 0.442.
For `Cl.OC(CCN1CCCCC1)(c1ccccc1)C1C[C@@H]2C=C[C@H]1C2` (stereo not given in full) [Biperiden hydrochloride], the “fraction of GFP-LC3-positive cells” value was 0.447.
For `CC[N+](CC)(CC(=O)Nc1c(C)cccc1C)Cc1ccccc1.O=C([O-])c1ccccc1` [Denatonium benzoate], the “fraction of GFP-LC3-positive cells” value worked out at 0.424.
The figure for `Nc1ncnc2c1ncn2[C@@H]1O[C@@H]2COP(=O)(O)OC2C1O` (single isomer, unassigned; (-)) [(-)-Adenosine 3',5'-cyclic monophosphate] is 0.271.
The value for `COCCOC(=O)C1=C(C)NC(C)=C(C(=O)OC(C)C)C1c1cccc([N+](=O)[O-])c1` (stereo not given) [Nimodipine] was 0.35; that for `Cl.N=C(N)NC(=O)c1nc(Cl)c(N)nc1N.O.O` [Amiloride hydrochloride dihydrate] was 0.398; that for `CC(=O)O[C@H]1C(=O)[C@@]2(C)[C@H]([C@H](OC(=O)c3ccccc3)[C@]3(O)C[C@H](OC(=O)[C@H](O)[C@@H](NC(=O)c4ccccc4)c4ccccc4)C(C)=C1C3(C)C)[C@]1(OC(C)=O)CO[C@@H]1C[C@@H]2O` [Paclitaxel] was 0.843.
The value for `CC(=O)O[C@H]1C(=O)[C@@]2(C)C([C@H](OC(=O)c3ccccc3)[C@]3(O)C[C@H](OC(=O)[C@H](O)[C@@H](NC(=O)c4ccccc4)c4ccccc4)C(C)=C1C3(C)C)[C@]1(OC(C)=O)CO[C@@H]1C[C@@H]2O` (stereo not given in full) [taxol =paclitaxel] was 0.89; that for `COc1c(C=O)c(O)cc2c1C(=O)c1ccccc1C2=O` [damnacanthal] was 0.173.
In the case of `O.Oc1cc(O)c2c(c1)OC(c1ccc(O)c(O)c1)C(O)C2` (racemic) [Catechin-(+,-) hydrate], the “fraction of GFP-LC3-positive cells” value was found to be 0.337.
Regarding `CC/C=C\C[C@H](O)/C=C/C=C\C/C=C\C/C=C\CCCC(=O)O`, the “fraction of GFP-LC3-positive cells” value came to 0.434.
For the molecule `CCCCCCCC/C=C/CCCCCCCCC(=O)O` [10(Z)-Nonadecenoic acid], the “fraction of GFP-LC3-positive cells” value is 0.551.
With `CCCCCCCC/C=C/CCCCCCCCC(=O)O` [10(E)-Nonadecenoic acid], the “fraction of GFP-LC3-positive cells” value was found to be 0.516.
The figure for `NC[C@H]1O[C@H](O[C@H]2[C@H](O)[C@@H](O[C@H]3O[C@H](CO)[C@@H](O)[C@H](N)[C@H]3O)[C@H](N)C[C@@H]2N)[C@H](N)C[C@@H]1O` [Tobramycin] is 0.5.
Take `COc1cc(N)c(Cl)cc1C(=O)NC1CCN(Cc2ccccc2)CC1.O=C(O)/C=C\C(=O)O` [Clebopride maleate]: the “fraction of GFP-LC3-positive cells” value came out at 0.506.
The value for `CC(C(O)c1ccc(O)cc1)N1CCC(Cc2ccccc2)CC1.O=C(O)C(O)C(O)C(=O)O` (stereo not given) [Ifenprodil tartrate] was 0.481; that for `Cl.Fc1ccc([C@@H]2CCNC[C@H]2COc2ccc3c(c2)OCO3)cc1` [Paroxetine Hydrochloride] was 0.5; that for `Nc1ccc(S(=O)(=O)Nc2ccc(Cl)nn2)cc1` [Sulfachloropyridazine] was 0.368.
Turning to `CC1CNc2c(cccc2S(=O)(=O)N[C@@H](CCCNC(=N)N)C(=O)N2CC[C@@H](C)C[C@@H]2C(=O)O)C1` (stereo not given in full) [Argatroban], the “fraction of GFP-LC3-positive cells” value worked out at 0.486.
`CCCCC[C@H](O)/C=C/C=C/C=C/[C@@H](O)C/C=C\CCCC(=O)O` [8(S),15(S)-DiHETE all trans]: the “fraction of GFP-LC3-positive cells” value is 0.456.
The figure for `CCN(CC)CCOC(=O)c1ccc(N)cc1.Cl` [Procaine hydrochloride] is 0.483.
The figure for `C[C@]12C=CC(=O)C=C1CC[C@@H]1[C@@H]2[C@@H](O)C[C@@]2(C)[C@H]1CC[C@]2(O)C(=O)CO` [Prednisolone] is 0.183; for `CCCCOc1ccc(C(=O)CCN2CCCCC2)cc1.Cl` [Dyclonine hydrochloride] it is 0.322.
As for `NC(=O)c1cc[n+](CC2=C(C(=O)[O-])N3C(=O)[C@@H](NC(=O)[C@@H](c4ccccc4)S(=O)(=O)[O-])[C@H]3SC2)cc1.[Na+]` [Cefsulodin sodium salt], the “fraction of GFP-LC3-positive cells” value stood at 0.367.
As for `CC1(C)[C@@H](OC(=O)CCC(=O)[O-])CC[C@]2(C)[C@H]3C(=O)C=C4[C@@H]5C[C@@](C)(C(=O)[O-])CC[C@]5(C)CC[C@@]4(C)[C@]3(C)CC[C@@H]12.[Na+].[Na+]` [Carbenoxolone disodium salt], the “fraction of GFP-LC3-positive cells” value was 0.269.
The figure for `CCCCCCCCCCCCCCCCCCc1ccc(C(=O)/C=C/C(=O)O)cc1` is 0.48; for `CCCSc1ccc2[nH]c(NC(=O)OC)nc2c1` [Albendazole] it is 0.899; for `COC(=O)Nc1nc2cc(SC(C)C)ccc2[nH]1` [Methiazole] it is 0.836.
The value for `CCCCCCCCCCCCCCCC(=O)NCCc1ccc(O)c(O)c1` [Palmitoyl dopamine] was 0.456; that for `CCCCc1ccc2[nH]c(NC(=O)OC)nc2c1` [Parbendazole] was 0.927.
The value for `COC(=O)Nc1nc2cc(Sc3ccccc3)ccc2[nH]1` [Fenbendazole] was 0.648; that for `NCc1ccccc1CC(=O)N[C@@H]1C(=O)N2C(C(=O)O)=C(CSc3nnnn3CC(=O)O)CS[C@H]12` [Ceforanide] was 0.519.
For the molecule `CC1CCc2cc(F)cc3c(=O)c(C(=O)O)cn1c23` (stereo not given) [Flumequine], the “fraction of GFP-LC3-positive cells” value was found to be 0.273.
